The panel holds about 83,000 compounds, 20% with a hit somewhere; the sample as a whole holds those more often.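 Growth was measured after 48 h exposure to one concentration of compound in 96-well plates. Values under 10 count as active.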 Activity calls are given as the source filed them.
Experiments:
Test in all cases: NCI-60 one-dose screen, 48 h (100 = growth as untreated, 0 = no growth, -100 = all killed)
Settings in all cases: 10 µM unless noted
[1] = test system: NCI-H23 lung
[2] = test system: NCI-H226 lung
[3] = test system: NCI-H322M lung
[4] = test system: HOP-62 NSCLC
[5] = test system: NCI-H460 lung
[6] = test system: HOP-92 NSCLC
[7] = test system: NCI-H522 lung
[8] = test system: A549/ATCC NSCLC
[9] = test system: 786-0 renal
[10] = test system: COLO 205 colon
[11] = test system: DU-145 prostate
[12] = test system: K-562 leukemia
[13] = test system: MALME-3M melanoma
[14] = test system: MDA-MB-231 breast
[15] = test system: RXF 393 renal
[16] = test system: SF-268 CNS
[17] = test system: SF-295 CNS
[18] = test system: SF-539 CNS
[19] = test system: UACC-257 melanoma
[20] = test system: M14 melanoma

Measured: growth

COc1ccc(N=Nc2c(N)nn3c(N)c(C#N)c(-c4ccccc4)nc23)cc1
active: [2] 0.868% | [4] -1.62% | [6] -9.66% | [7] -4.5% | [14] 9.1% | [15] 8.34% | [18] -3.46%
inactive: [1] 32.3% | [3] 45.7% | [5] 16.1% | [8] 53.1% | [9] 13.8% | [10] 80.8% | [11] 24.4% | [12] 71.8% | [13] 28.5% | [16] 11.6% | [17] 39.4% | [19] 71% | [20] 74.2%

COc1ccc2c(c1)C(Sc1ccc(F)cc1)c1c(nc(N)c(C#N)c1N)O2 (stereo not given)
inactive: [1] 90.7% | [2] 90.9% | [3] 94.4% | [4] 111% | [5] 95.7% | [6] 116% | [7] 78.9% | [8] 96.2% | [9] 80.7% | [10] 104% | [11] 99.5% | [12] 63.5% | [13] 88.3% | [14] 80.1% | [15] 69.2% | [16] 85% | [17] 92.8% | [18] 90.5% | [19] 104% | [20] 84.9%

CCCCC[C@@H]1C/C=C(\C)[C@@H](O)C(C)(C)C(=O)[C@@H](C)/C=C(\C)[C@@H]2C[C@H](O)C[C@](O)(CC(=O)O1)O2
active: [19] 1.3%
inactive: [1] 31% | [2] 14% | [3] 82% | [4] 68.7% | [5] 49.6% | [6] 60.4% | [7] 12.5% | [8] 36.8% | [9] 65.8% | [10] 37.6% | [11] 41.3% | [12] 13.6% | [13] 34.9% | [14] 83.4% | [15] 68% | [16] 43.1% | [17] 11% | [18] 73.8% | [20] 49.6%

Fc1cccc(CNc2nc(SCCN3CCOCC3)nc3c2cnn3CC(Cl)c2ccc(Br)cc2)c1 (stereo not given)
inactive: [1] 46.2% | [2] 27.5% | [3] 81.7% | [4] 44.9% | [6] 20.3% | [7] 36.8% | [8] 19.9% | [9] 20.9% | [11] 49.9% | [15] 29.5% | [16] 35% | [18] 10.8% | [19] 20.1% | [20] 28%
active: [5] 7.02% | [10] -9.76% | [12] -4.59% | [13] -19.6% | [14] 6.57% | [17] -10.5%

COc1c2c(c(Br)c3c1C(CCc1ccccc1)N(C)CC3)OCO2 (stereo not given)
active: [18] -8.69%
inactive: [1] 16.4% | [2] 51.7% | [3] 38.5% | [4] 68.2% | [5] 23.5% | [6] 22.6% | [7] 56.9% | [8] 45.9% | [9] 47.6% | [10] 29.6% | [11] 56.7% | [12] 28.1% | [13] 63.7% | [14] 39.9% | [15] 72.9% | [16] 45.7% | [17] 40.6% | [19] 64.9% | [20] 29%

Nc1nn2c(-c3cc4cc(Br)ccc4oc3=O)ccnc2c1N=Nc1ccccc1
inactive: [8] 53.4% | [10] 80.2% | [11] 37.1% | [12] 83.2% | [13] 26.2% | [19] 61.8% | [20] 74.9%
active: [1] 1.73% | [2] -55.6% | [3] 8.62% | [4] 1.3% | [5] -28% | [6] -18.8% | [7] -51.6% | [9] -3.59% | [14] -36.8% | [15] -53% | [16] -28.4% | [17] 9.13% | [18] -84.4%

O=C(Nc1nc2ccc([N+](=O)[O-])cc2s1)Nc1ccc(Cl)cc1Cl
inactive: [1] 18.2% | [2] 61.1% | [3] 72.2% | [4] 39.8% | [5] 27.6% | [6] 29.1% | [7] 20.3% | [8] 55.8% | [9] 19.6% | [10] 74.7% | [11] 64.1% | [12] 24.6% | [13] 52.4% | [15] 20% | [16] 66.1% | [17] 17.2% | [18] 11.7% | [19] 60.3% | [20] 77.9%
active: [14] 1.5%

CN1CCN(C(=O)Oc2cc3c(c4ccccc24)[C@H](CCl)CN3C(=O)c2cc3cc(OCCCN4CCC4)ccc3[nH]2)[C@H]2CSSC[C@H]21
active: [1] -65% | [2] -14.5% | [3] -13.1% | [4] -37.8% | [5] 0.951% | [6] -18.8% | [7] -54.8% | [8] 4% | [9] -8.82% | [10] -81.5% | [11] -3.53% | [12] 3.04% | [13] -64.8% | [14] -14.8% | [15] -78.8% | [16] -9.36% | [17] -6.36% | [18] -75.2% | [19] -15.6% | [20] -75.2%

CN(C)CCCc1ccc(Nc2cnn(C)c(=O)c2Cl)cc1
inactive: [1] 98% | [2] 99% | [3] 92.9% | [4] 108% | [5] 103% | [6] 110% | [7] 96.3% | [8] 93.8% | [9] 95.9% | [10] 118% | [11] 116% | [12] 89.8% | [13] 88.8% | [14] 108% | [15] 90.2% | [16] 113% | [17] 89.2% | [18] 94% | [19] 98.5% | [20] 100%

CC1=C(C(=O)Nc2ccccc2)C(c2ccc3ccccc3c2)n2c(nc3ccccc32)N1 (stereo not given)
inactive: [1] 73.3% | [2] 84% | [3] 66.3% | [4] 113% | [6] 64.2% | [7] 63% | [9] 10.6% | [10] 112% | [11] 46.2% | [12] 43.8% | [13] 72.5% | [15] 53.3% | [16] 72.5% | [17] 37% | [18] 81.8% | [19] 81.1% | [20] 66.6%
active: [5] -45.5% | [8] 8.83% | [14] 5.61%

COc1ccc([C@H]2C(C(=O)c3ccc(Cl)cc3)C3(N[C@@H]2c2ccccc2)C(=O)Nc2ccccc23)cc1 (stereo not given in full)
active: [10] -6.01%
inactive: [1] 21.2% | [2] 24.9% | [3] 54.5% | [4] 51% | [5] 18.3% | [6] 23% | [7] 29.5% | [8] 31% | [9] 28.4% | [11] 52% | [12] 18.8% | [13] 32.2% | [14] 25.8% | [15] 15.8% | [16] 37.3% | [17] 15.2% | [18] 34.5% | [19] 44% | [20] 53%

O=C1Nc2ccccc2/C1=C\c1ccc(OCC(=O)c2ccc(Br)cc2)cc1
inactive: [1] 50.9% | [2] 71.6% | [3] 87.5% | [4] 104% | [5] 58.5% | [6] 75.5% | [7] 61.4% | [8] 58.4% | [9] 89.8% | [10] 65.9% | [11] 85.6% | [12] 27.8% | [13] 81% | [14] 82.2% | [15] 67.6% | [16] 86.9% | [17] 58.6% | [18] 81.5% | [19] 73.6% | [20] 73.1%

CC1CCc2c(sc3nc(SCC(=O)c4cccc([N+](=O)[O-])c4)n(-c4ccccc4)c(=O)c23)C1 (stereo not given)
inactive: [1] 47.4% | [2] 66.6% | [3] 97.9% | [4] 77.7% | [5] 97.1% | [6] 85.5% | [7] 54.3% | [8] 89.7% | [9] 56.6% | [10] 106% | [11] 63.1% | [12] 57.1% | [13] 111% | [14] 10.1% | [15] 99.9% | [16] 73.2% | [17] 74.2% | [19] 97.8% | [20] 80.6%
active: [18] -10.9%

COc1ccc2nc(NC(=O)c3ccc(N(C)C)cc3)sc2c1
inactive: [1] 66.2% | [2] 56.9% | [3] 64.7% | [4] 92% | [5] 65.9% | [6] 112% | [7] 67.7% | [8] 54.9% | [9] 85% | [10] 89.5% | [11] 83.4% | [12] 60.2% | [13] 72.7% | [14] 92.7% | [15] 110% | [16] 90.2% | [17] 59% | [18] 90% | [19] 80.6% | [20] 87.4%

Cc1ccc(C2CC(c3ccc(S(=O)(=O)NCCNc4nc(N(C)C)nc(N5CCOCC5)n4)cc3)=Nc3c(N)nc(N)nc3N2)cc1 (stereo not given)
active: [6] -9.13%
inactive: [1] 72% | [2] 63.8% | [3] 77.3% | [4] 63.9% | [5] 53.6% | [7] 80.1% | [8] 62.2% | [9] 32.8% | [10] 72.3% | [11] 66% | [12] 22.8% | [13] 57.3% | [14] 31% | [15] 10.6% | [16] 45.2% | [17] 32.7% | [18] 43.8% | [19] 72.6% | [20] 44.7%

From PubChem BioAssay (NCI)
